The campaign covered roughly 5,600 compounds. About 4,100 (73%) were called active. Another 4% or so got no clear call; they are omitted. The set was probably picked from earlier hits. The list is a sample of the results. Unmarked numbers belong to inactive results.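 The calls were made as follows: active = mean replicate inhibition above about 95% and at least 55% of replicates individually reaching it (limit read from the data); inconclusive = only one of the two criteria is met; inactive = neither criterion is met.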
assay: blockers of Trypanosoma cruzi growth in host cells – cell-based, NIH3T3 host, beta-gal parasite, luminescence, cherry-pick, confirmation (AID 651739); conditions: T. cruzi beta-gal in NIH3T3, GalScreen luminescence, 90 h; at 8.35 µM; active compounds read high

Structure (SMILES)	inhibition
C[C@@H](O)C#Cc1ccc([C@@H]2[C@H](CO)N3CCCCN(S(=O)(=O)c4ccccc4)C[C@@H]23)cc1	62.6%
C[C@@H]1CN([C@@H](C)CO)C(=O)Cc2cc(NC(=O)C3CCCCC3)ccc2O[C@@H]1CN(C)Cc1ccc(C(=O)Nc2ccccc2N)cc1	103% (active)
Cc1ccccc1-c1ccc([C@H]2[C@H]3CN(S(=O)(=O)c4ccc(F)cc4)CCCCN3[C@H]2CO)cc1	97.2% (active)
C/C=C/c1ccc([C@H]2[C@H]3CN(S(=O)(=O)c4ccccc4)CCCCN3[C@H]2CO)cc1	105% (active)
CCC(=O)N1CCCCN2[C@H](C1)[C@@H](c1ccc(/C=C/c3ccccc3)cc1)[C@@H]2CO	102% (active)
COCC#Cc1ccc([C@@H]2[C@H](CO)N3CCCCN(C(=O)CN(C)C)C[C@@H]23)cc1	57.7%
COc1cccc(S(=O)(=O)N2C[C@@H](O)COC[C@@H]3O[C@H](CC(=O)Nc4ccccc4)CC[C@H]32)c1	62.3%
O=S(=O)(Cc1ccccc1)N1CCCCN2[C@@H](CO)[C@@H](c3ccc(-c4ccc(F)cc4)cc3)[C@@H]2C1	96.2% (active)
C[C@H]1CCCCO[C@H](CN(C)Cc2ccccc2)[C@@H](C)CN([C@@H](C)CO)C(=O)c2cc(NC(=O)NC3CCCCC3)ccc2O1	111% (active)
COc1cccc(C#Cc2ccc([C@@H]3[C@H](C#N)N[C@H]3CO)cc2)c1	101% (active)
C[C@@H]1CN([C@H](C)CO)C(=O)c2cc(/C=C/c3ccccc3)cnc2O[C@@H]1CN(C)Cc1ccncc1	86.1%
C[C@H]1CN([C@@H](C)CO)C(=O)Cc2cc(NC(=O)Cc3cn(C)c4ccccc34)ccc2O[C@@H]1CN(C)Cc1ccccc1	77.4%
C[C@@H]1CN([C@H](C)CO)C(=O)c2cc(NS(=O)(=O)c3cccs3)ccc2O[C@@H](C)CCCCO[C@@H]1CN(C)S(=O)(=O)c1ccc(Cl)cc1	101% (active)
COc1cccc(S(=O)(=O)N2CCCCN3[C@H](CO)[C@H](c4ccc(-c5ccncc5)cc4)[C@H]3C2)c1	110% (active)
C[C@@H]1CN([C@@H](C)CO)C(=O)c2cc(NC(=O)Nc3ccc(C(F)(F)F)cc3)ccc2O[C@@H](C)CCCCO[C@H]1CN(C)C(=O)c1ccccc1	105% (active)
C[C@@H]1CN([C@H](C)CO)S(=O)(=O)c2ccc(C#C[C@@H](C)O)cc2O[C@@H]1CN(C)Cc1ccc(-c2ccccc2)cc1	96.5% (active)
O=C(CN1CCOCC1)N1CCCCN2[C@H](CO)[C@H](c3ccc(-c4ccccc4)cc3)[C@@H]2C1	73.7%
